This is an account of results in PubChem BioAssay (NCATS).

Structures are written as SMILES. Records with an inconclusive call do not appear. Unmarked numbers belong to inactive results. Calls come from the whole dose curve; as a rule, active = well fitted curve in the direction sought with a large enough effect in the signal ratio, with a control signal flat (not every such curve was filed as active); inconclusive = small, poorly fitted or top-dose-only effect, or effect the other way, or a change in a side signal; inactive = no such curve, though single readings can be large or run the other way; the % refers to the signal ratio.

In the assay the target is Tyrosine-protein phosphatase non-receptor type substrate 1 (Homo sapiens) + Leukocyte surface antigen CD47 (Homo sapiens) (UniProt P78324+Q08722). Description: CD47-SIRPalpha protein protein interaction - LANCE assay qHTS validation (AID 1347057). Note: 0% is about no effect. The settings on record: Recombinant CD47-His / biotin-SIRPalpha, TR-FRET ratio; series mostly up to 38.3 µM; activity change, negative = inhibition: at the top concentration. The essentials: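 First, His-tagged CD47 and Eu-labelled anti-His antibody met the compound for 30 min; next, site-specifically biotinylated SIRPalpha was added for 30 min; finally streptavidin-APC was added before reading the TR-FRET ratio.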
Chain of Tyrosine-protein phosphatase non-receptor type substrate 1 (Homo sapiens) + Leukocyte surface antigen CD47 (Homo sapiens) (P78324 whole entry, looked up): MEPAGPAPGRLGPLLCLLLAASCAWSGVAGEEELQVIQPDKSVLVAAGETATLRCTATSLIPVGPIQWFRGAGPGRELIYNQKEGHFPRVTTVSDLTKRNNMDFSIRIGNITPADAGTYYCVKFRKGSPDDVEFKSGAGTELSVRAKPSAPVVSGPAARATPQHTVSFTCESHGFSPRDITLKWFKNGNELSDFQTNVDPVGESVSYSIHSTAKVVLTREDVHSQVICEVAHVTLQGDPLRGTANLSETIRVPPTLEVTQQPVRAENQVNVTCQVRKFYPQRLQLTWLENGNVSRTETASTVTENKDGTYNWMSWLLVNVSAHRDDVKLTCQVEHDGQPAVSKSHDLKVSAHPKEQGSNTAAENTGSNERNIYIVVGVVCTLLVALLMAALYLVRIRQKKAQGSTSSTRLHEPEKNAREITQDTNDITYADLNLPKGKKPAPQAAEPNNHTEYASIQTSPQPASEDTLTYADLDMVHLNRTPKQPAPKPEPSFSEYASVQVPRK
Chain of Tyrosine-protein phosphatase non-receptor type substrate 1 (Homo sapiens) + Leukocyte surface antigen CD47 (Homo sapiens) (Q08722 whole entry, looked up): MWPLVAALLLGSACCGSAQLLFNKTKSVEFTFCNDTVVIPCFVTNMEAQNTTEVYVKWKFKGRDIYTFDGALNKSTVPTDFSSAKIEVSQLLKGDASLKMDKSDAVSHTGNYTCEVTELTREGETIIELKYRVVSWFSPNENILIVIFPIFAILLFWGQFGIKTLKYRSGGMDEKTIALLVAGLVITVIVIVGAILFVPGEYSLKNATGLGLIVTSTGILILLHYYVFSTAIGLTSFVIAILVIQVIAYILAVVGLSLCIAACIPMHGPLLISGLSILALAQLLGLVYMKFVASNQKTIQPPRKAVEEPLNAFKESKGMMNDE
In general terms: In TR-FRET formats the signal depends on donor and acceptor labels being close together.
With `CCN(CC)CCOCCOC(=O)C1(c2ccccc2)CCCC1`, the “activity change, negative = inhibition” value was 0.44%.

Regarding `CN(C)C/C=C(/c1ccc(Br)cc1)c1cccnc1`, the “activity change, negative = inhibition” value was 0.531%.

For the molecule `COCCCC/C(=N\OCCN)c1ccc(C(F)(F)F)cc1`, the “activity change, negative = inhibition” value is 0.615%.

`NC(N)=NC(=O)Cc1c(Cl)cccc1Cl`: the “activity change, negative = inhibition” value is 0.44%.

As to `Cc1nc2sccn2c(=O)c1CCN1CCC(=C(c2ccc(F)cc2)c2ccc(F)cc2)CC1`, the “activity change, negative = inhibition” value was 1.45%.

As for `C[N+](C)(C)CCCCCCCCCC[N+](C)(C)C`, the “activity change, negative = inhibition” value was 1.8%.

For the molecule `CC[N+](C)(C)c1cccc(O)c1`, the “activity change, negative = inhibition” value is -1.24%.

Take `CN(C)CCN(Cc1cccs1)c1ccccn1`: the “activity change, negative = inhibition” value is -3.99%.

For `CC(C)COCC(CN(Cc1ccccc1)c1ccccc1)N1CCCC1` (stereo not given), the “activity change, negative = inhibition” value was 0.466%.

In the case of `C#CCN(C)CCCOc1ccc(Cl)cc1Cl`, the “activity change, negative = inhibition” value was -0.0109%.

In the case of `COc1cc(C(=O)OCCCN2CCCN(CCCOC(=O)c3cc(OC)c(OC)c(OC)c3)CC2)cc(OC)c1OC`, the “activity change, negative = inhibition” value is -2.01%.

As for `CC1=NS(=O)(=O)c2cc(Cl)ccc2N1`, the “activity change, negative = inhibition” value was -0.429%.

With `Cc1nc2ccccn2c(=O)c1CCN1CCC(C(=O)c2ccc(F)cc2)CC1`, the “activity change, negative = inhibition” value was 0.927%.

As to `CN(C(=O)CCCOc1ccc2[nH]c(=O)ccc2c1)C1CCCCC1`, the “activity change, negative = inhibition” value was -0.44%.

Consider `CCn1nc(C(=O)O)c(=O)c2cc3c(cc21)OCO3`, for which the “activity change, negative = inhibition” value was -0.468%.

Turning to `CN1CCN(C2=Nc3ccccc3Oc3ccc(Cl)cc32)CC1`, the “activity change, negative = inhibition” value was 0.484%.

`O=C(CCCN1CCC(O)(c2cccc(C(F)(F)F)c2)CC1)c1ccc(F)cc1`: the “activity change, negative = inhibition” value is 0.835%.

Consider `NC(N)=N/N=C/c1c(Cl)cccc1Cl`, for which the “activity change, negative = inhibition” value is 1.07%.

In the case of `Fc1ccc(C(c2ccc(F)cc2)N2CCN(C/C=C/c3ccccc3)CC2)cc1`, the “activity change, negative = inhibition” value is 0.308%.

With `CCCCNC(=O)NS(=O)(=O)c1ccc(C)cc1`, the “activity change, negative = inhibition” value was 1.14%.
